High-throughput results as filed in PubChem BioAssay.
This is a sample that favours compounds with a hit; in the whole collection about 7% have one here.
USP28 inh – human USP28 deubiquitinase inhibition. inhibition, % at 25 µM. 47,000 tested, 3% active. AID 1645857. Q96RU2. purified USP28, Ub-rhodamine cleavage fluorescence, 30 min
USP30 inh – blocks human USP30 ubiquitin-rhodamine cleavage | Q70CQ3 | purified USP30, Ub-rhodamine cleavage fluorescence | inhibition, % at 25 µM | 47,000 tested, 5.3% active | AID 1645860
Target sequence (Q70CQ3 whole entry, looked up): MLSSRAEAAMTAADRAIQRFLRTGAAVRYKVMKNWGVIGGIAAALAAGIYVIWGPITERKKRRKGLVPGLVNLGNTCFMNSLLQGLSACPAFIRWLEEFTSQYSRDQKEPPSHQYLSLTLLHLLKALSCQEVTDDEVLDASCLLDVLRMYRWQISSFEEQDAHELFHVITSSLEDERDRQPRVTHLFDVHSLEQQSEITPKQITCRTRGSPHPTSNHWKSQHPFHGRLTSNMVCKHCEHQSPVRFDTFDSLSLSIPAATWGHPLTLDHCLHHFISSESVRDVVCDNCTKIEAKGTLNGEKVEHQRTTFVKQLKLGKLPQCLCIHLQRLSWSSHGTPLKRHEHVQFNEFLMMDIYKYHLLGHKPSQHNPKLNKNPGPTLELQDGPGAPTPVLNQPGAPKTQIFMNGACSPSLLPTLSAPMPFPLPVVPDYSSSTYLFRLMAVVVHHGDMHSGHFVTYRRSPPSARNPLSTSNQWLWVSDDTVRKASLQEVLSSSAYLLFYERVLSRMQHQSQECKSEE
A number is an active result; 0 = inactive. Cut-off read from the data, not from the text of the source: active = inhibition above about 30%; inactive = the rest.

SMILES	USP28 inh	USP30 inh
Cc1ccc(C2SCC(=O)Nc3c2c(=O)[nH]n3C2CCOC(C)(C)C2)cc1 (stereo not drawn)	0	0
Cc1ccc(CN2CC[C@@H]3CN(c4ncccn4)CCO[C@@H]3C2)o1	0	0
O=C(NCc1cccnc1)[C@H]1CC[C@@H]2[C@@H](CCN2C2CCCC2)O1	0	0
CC(NC(=O)c1cn(C)c2ncccc12)c1ccccn1 (stereo not drawn)	0	0
CN(C)Cc1c[nH]c2c(OCc3ccccc3)cccc12	45.5	34.9
CC1CC[C@@]2(NC1)O[C@H]1C[C@H]3[C@@H]4CC=C5C[C@@H](O)CC[C@]5(C)[C@H]4CC[C@]3(C)[C@H]1[C@@H]2C (stereo partly drawn)	31.2	37.6
O=C(CNC(=O)OCc1ccccc1)Nc1ccc(Br)cc1C(=O)c1ccccc1Cl	0	0
C=CC(C)(C)C12C=C(OC)C(=O)N3/C(=C/c4cnc[nH]4)C(=O)NC31N(OC)c1ccccc12 (stereo not drawn)	0	0
COc1cc(N2CC[C@@H]3OCCN(C)[C@H]3CC2)ncn1	0	33.5
CC1(C)CC(n2[nH]c(=O)c3c2NC(=O)CSC3c2ccccc2)CCO1 (stereo not drawn)	0	32.9
CCC(CC(C)C(=O)O)C(=O)CC/C1=C/C(C)C/C(C)=C/C(C)C(O)C(C)CCC(CCCC/C=C/C(C)CCC(C)OC(=O)CC(CC(=O)O)C(=O)O)OC(=O)CC(C(=O)O)CC(=O)OC1 (stereo not drawn)	0	32.4
COc1c(Cl)ccc2c(=O)c3c(oc12)C1=C2[C@@H](OCO1)[C@@H](OC)c1cc4c(c(O)c1[C@@]2(O)[C@H]3O)C(=O)N(C)[C@H](OC)[C@@H]4O	43.3	59.9
CC(C)c1cc2c(c(O)c1O)[C@@]1(C(=O)O)CCCC(C)(C)[C@@H]1CC2	39.2	57.4
C[C@H]1C/C=C/[C@@H](O)[C@@H](O)CC/C=C/c2cc(O)cc(O)c2C(=O)O1	0	0
CN1C(=O)[C@]23CC4=CC=C[C@H](O)[C@H]4N2C(=O)[C@@]1(CO)SS3	0	50.5
CN1CCc2c(C#N)c(N3CCCC3)n3cnnc3c2C1	0	0
Cn1c(=O)c2ncnnc2n(C)c1=O	96.2	82.9
CCC(CC)n1[nH]c(=O)c2c1NC(=O)CSC2c1ccc2c(c1)OCO2 (stereo not drawn)	0	0
O=C1CO[C@H]2CN(Cc3ccncc3)C[C@H]2N1Cc1ccccn1	0	0
CO[C@H]1CC[C@H](O)c2c1oc1c3c4c(c(O)c1c2=O)-c1c(cc2cc(C)n(N)c(=O)c2c1O)C[C@@H]4OCO3	0	0
COc1cc(=O)c(C(=O)N2CCC3(CC2)OCCO3)nn1-c1ccc(C)cc1	0	0
CC1CCN(C[C@H]2CN3CC[C@H]2C[C@@H]3CNC(=O)Nc2ccccc2)CC1	0	0
Cc1cc(C)nc(-n2nc(C)c3c2NC(=O)CSC3c2ccc(F)cc2)n1 (stereo not drawn)	0	0
CN(C)[C@@H]1C(=O)C(C(N)=O)=C(O)[C@@]2(O)C(=O)C3=C(O)c4c(O)cccc4[C@@](C)(O)C3[C@H](O)[C@@H]12 (stereo partly drawn)	87.3	50.4
N=C1c2ccccc2CN1c1ccc(F)c(Cl)c1	0	0
SMILES	USP28 inh	USP30 inh
CCOC(=O)[C@@H]1[C@@H](c2ccccc2)CN2CCN(C(=O)N(C)C)C[C@H]12	0	0
c1cnc(NC[C@H]2OC[C@@H]3CCN(Cc4cccnc4)C[C@@H]32)nc1	0	0
COCCN1CCO[C@@H]2CCN(C(=O)c3ccno3)CC[C@H]21	0	0
CC(C)=CCC[C@H](C(=O)O)[C@@H]1CC[C@]2(C)C3=C(CC[C@@]12C)[C@@]1(C)CCC(=O)C(C)(C)C1CC3 (stereo partly drawn)	0	31.7
CCCC1Cc2cc3c(c(O)c2C(=O)O1)-c1c(c(OC)c2oc4c(O[C@H]5C[C@H](O)[C@H](O[C@H]6C[C@H](O)[C@H](O[C@H]7C[C@H](OC)[C@H](O)C(C)O7)C(C)O6)C(C)O5)ccc(O)c4c(=O)c2c1O)[C@H](O)[C@@H]3O (stereo partly drawn)	0	0
O=S1(=O)[C@H]2C[C@@H]3CNC[C@@]2(CN1Cc1ccncc1)O3	0	0
COc1ccc(CN2CCC3(CC2)OC(=O)Nc2ccccc23)cc1	0	0
O=c1c2ccccc2nc(/C=C\c2ccc(F)c(F)c2)n1-c1cccc([N+](=O)[O-])c1	0	0
COc1c(Cl)ccc2c(=O)c3c(O)c4c5c(c3oc12)OCO[C@H]5[C@@H](OC)c1cc2c(c(O)c1-4)C(=O)N(C)[C@H](OC)[C@@H]2O	49.0	64.2
O=C(NC1CC1)[C@@H]1C[C@@H]2CCN(Cc3ccncc3)C[C@H]2O1	0	0
CC(C)c1cc2c(c(O)c1O)C1(C(=O)O)CCCC(C)(C)C1CC2 (stereo not drawn)	53.1	80.7
CN(C)[C@@H]1C(=O)C(C(N)=O)=C(O)[C@@]2(O)C(=O)C3=C(O)c4c(O)cccc4[C@@](C)(O)[C@H]3C[C@@H]12	0	0
O=C1NCC2(CCCN(Cc3cccnc3)C2)Oc2ccccc21 (stereo not drawn)	0	0
CO[C@H]1[C@@H](O)[C@H](C)O[C@H](O[C@H]2[C@H](Oc3cccc4c(O)c5c(=O)oc6ccc(C)c7c(=O)oc(c34)c5c67)O[C@H](C)[C@H](O)[C@@H]2O)[C@@H]1O	65.0	0
N#CC(=O)c1c[nH]c2ccccc12	0	0
C[C@@H]1CC[C@@]2(NC1)OC1CC3C4CC=C5C[C@@H](O)CC[C@]5(C)C4CC[C@]3(C)C1[C@@H]2C (stereo partly drawn)	0	0
O=C(Cc1ncc(C(F)(F)F)cc1Cl)NCCN1CCN(C(=O)Cc2ncc(C(F)(F)F)cc2Cl)CC1	0	0
CC(C)N1CCN(C(=O)Cc2c[nH]c3ccccc23)C(C(N)=O)C1 (stereo not drawn)	0	0
O=C(CNC(=O)c1ccccc1Br)Nc1ccc(Br)cc1C(=O)c1ccccc1	0	43.4
COc1cc(O)c2c(=O)oc3cc(O)cc(C)c3c2c1	0	0
COc1ccc(OC)c(-c2c(C#N)c(C)nc3c2N2CCC3CC2)c1	94.1	43.2
O=C1CSC(c2ccc(Cl)cc2)c2c(n(C3CCCC3)[nH]c2=O)N1 (stereo not drawn)	0	0
CC1(C)NC(=O)[C@H](CCCCCC(=O)C2CO2)NC(=O)[C@H]2CCCN2C(=O)[C@H](Cc2ccccc2)NC1=O (stereo partly drawn)	0	0
CCC(C)[C@H]1C(=O)O[C@H](C(C)C)C(=O)N(C)[C@@H](C(C)CC)C(=O)O[C@H](C(C)C)C(=O)N(C)[C@@H](C(C)C)C(=O)O[C@H](C(C)C)C(=O)N1C (stereo partly drawn)	0	0
CC(C)CCN1C[C@H]2C[C@H](C(=O)Nc3cccnc3)[C@@H](C1)O2	0	0
SMILES	USP28 inh	USP30 inh
CC(C)=CCCC1(C)C=Cc2c(O)c3c(c(CC=C(C)C)c2O1)O[C@]12C(=C[C@@H]4CC1C(C)(C)O[C@@]2(C/C=C(/C)C(=O)O)C4=O)C3=O (stereo partly drawn)	89.6	37.0
CCOC(=O)[C@@H]1[C@@H](c2ccccc2)CN2CCN(C(=O)c3cnccn3)C[C@H]12	0	0
O=C(O)CN1CCC2(CC1)OC(=O)N(Cc1ccccc1)c1ccccc12	0	0
Cc1noc(C)c1CN1C[C@H]2C[C@H](C(=O)NCC3CC3)N(C)[C@H]2C1	0	0
CN(C[C@H]1CN2CC[C@H]1C[C@@H]2CNC(=O)Nc1cccc(F)c1)c1ccccc1	0	39.5
C/C=C/COC(=O)C1=C(C)N[C@]2(C)C[C@H]1c1ccccc1O2	0	0
O=C1CSC(c2ccc(F)cc2)c2c(n(C3CCCCCC3)[nH]c2=O)N1 (stereo not drawn)	0	30.4
